Sampled rows, rich in hits. Any-hit rate of the full collection: about 11%.
IMPase Li inh = IMPase inhibition in cells with lithium potentiation. AID 1457. CHO-M1 cells, IP1 TR-FRET (IP-One), carbachol + lithium. Potency, µM (series often up to 59.4 µM), for the others: top-dose activity, negative = IMPase inhibition, actives largely listed as inhibitors. 0.35% of 210,000 active; active = well fitted inhibition curve with a large enough effect; inconclusive = small, poorly fitted or top-dose-only effect; inactive = no such curve, though single readings can be large or run the other way;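 note: IP1 builds up when IMPase is blocked and the TR-FRET signal falls; potency is the fitted concentration of half-maximal effect; plate controls were basal vehicle for no effect and high inhibitor control for full effect; nearly all actives have a fitted effect of over 50% in size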
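Concentration–response in CHO-M1 cells, lithium-potentiated; 30 min at 37C. IP1 detected by competitive TR-FRET after 10 min lysis at RT. Hill-fitted AC50.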
IMPase cell inh = cell-permeable inhibitors of inositol monophosphatase (IMPase). inhibition (IP1 accumulation), % at 46.1 µM. P97697. CHO-M1 cells, IP1 accumulation, HTRF TR-FRET ratio. 120,000 tested, under 10 active. AID 901; active = well fitted curve in the direction sought with a large enough effect in the signal ratio, not every such curve was filed as active; inconclusive = small, poorly fitted or top-dose-only effect, or a change in a side signal; inactive = no such curve, though single readings can be large or run the other way; the % refers to the signal ratio;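 note: cells stimulated with carbachol in lithium chloride buffer; plate controls were DMSO basal wells for no effect and reference inhibitor wells for full effect; higher means more IMPase inhibition seen as more IP1 and lower FRET ratio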
Target sequence (P97697 whole entry, looked up): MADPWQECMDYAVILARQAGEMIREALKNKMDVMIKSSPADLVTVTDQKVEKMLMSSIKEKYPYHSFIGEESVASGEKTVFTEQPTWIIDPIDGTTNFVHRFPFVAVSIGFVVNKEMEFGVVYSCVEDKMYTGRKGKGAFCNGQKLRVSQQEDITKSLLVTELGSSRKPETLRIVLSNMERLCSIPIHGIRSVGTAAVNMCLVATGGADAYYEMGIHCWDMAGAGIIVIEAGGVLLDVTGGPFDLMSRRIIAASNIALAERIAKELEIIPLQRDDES
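CHO-M1 cells (CHO stably expressing M1 receptor), compound up to 46 uM final, stimulated with carbachol (50 uM as added) in buffer with 50mM LiCl, pH 7.4, 30 min at 37C. Cytosolic IP1 read by TR-FRET; AC50 from Hill fits.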
ALDH1A1 block = inhibitors of human aldehyde dehydrogenase 1A1; 7.3% of 220,000 active; Potency, µM (top dose mostly 75.3 µM), without a hit: at the highest dose activity, negative = inhibition, usual class: inhibitors; Purified ALDH1A1, NADH fluorescence, propionaldehyde substrate; AID 1030; P00352;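 note: potency is the fitted concentration of half-maximal effect; plate controls were no enzyme wells and a reference inhibitor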
PNC inhibitor = perinucleolar compartment assembly inhibition. PC3M PTB-GFP, PNC prevalence imaging, 16 h; hits give low values. activity change (PNC), negative = inhibition, % at 10 µM. 3.1% of 140,000 active;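 active = readout at or below -70, meaning at least 70% loss of cells showing the perinucleolar compartment, a nuclear body marking cancer cells; inconclusive = readout between -30 and a set limit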;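 note: plate controls were DMSO wells for no effect and camptothecin positive control wells for full effect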
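Read-out is percentage of cells bearing a perinucleolar compartment, from automated 20x imaging of fixed, Hoechst-stained PC3M PTB-GFP cells. Cells were seeded 4 h, then exposed 16 h to compound (23 nl of library stock) in duplicate plates.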
HPGD block = HPGD (human) dehydrogenase inhibition. P15428. purified HPGD, NADH fluorescence kinetic, PGE2 substrate. Potency, µM, for inactives: at the highest dose activity change, negative = inhibition, usual class: inhibitors. 4.3% of 150,000 active. AID 894; note: potency is the fitted concentration of half-maximal effect
Target sequence (P15428 whole entry, looked up): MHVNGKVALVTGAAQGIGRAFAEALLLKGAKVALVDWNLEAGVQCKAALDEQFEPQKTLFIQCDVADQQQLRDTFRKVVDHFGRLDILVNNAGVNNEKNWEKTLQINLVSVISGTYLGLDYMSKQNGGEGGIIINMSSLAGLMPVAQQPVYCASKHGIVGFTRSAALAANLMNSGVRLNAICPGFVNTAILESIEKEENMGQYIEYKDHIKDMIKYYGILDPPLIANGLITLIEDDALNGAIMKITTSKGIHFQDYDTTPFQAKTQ
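20 nM HPGD preincubated 15 min at room temperature with compound in 50 mM Tris-HCl pH 8, 0.01% Tween 20. Started with 1 mM NAD+ and 30 uM prostaglandin E2; NADH fluorescence (360/450 nm) read 5 times over 30-s intervals, last minus first.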
* marks the source's active call; other numbers are inactive results; ? = inconclusive; / = not tested or not shown; [ ] = remark or other dose. Unless noted, calls come from the whole dose curve; as a rule, active = well fitted inhibition curve with a large enough effect (not every such curve was filed as active); inconclusive = small, poorly fitted or top-dose-only effect, or another doubt; inactive = no such curve, though single readings can be large or run the other way. Unless noted, % is set by controls: 0 for no effect and ±100 for the full control effect.

SMILES | IMPase Li inh | IMPase cell inh | ALDH1A1 block | PNC inhibitor | HPGD block
O=C(O)c1cc(Cl)cc(Cl)c1 | 11.1% | / | -9.2% | / | -4.3%
COc1cccc(CC(=O)N2CCc3nc(-c4ccc(OC)cc4C)c4c(c3C2)CO[C@@H](c2ccccc2)C4)c1 | 4.7% | / | 3.98µM* | / | -10.6%
Cc1ccc(C(C(=O)NCc2ccco2)N(C(=O)CNC(=O)c2cccs2)c2c(C)cc(C)cc2C)cc1 (configuration not stated) | 27.2%[38.3 µM] | 8.8[1.84 µM] | -6.8% | ? | -19.2%
O=C(CSc1ccc(-c2ccc(F)cc2)nn1)N1CCCCC1 | -9.5%[38.3 µM] | -7.2 | -11.8% | -7.2 | 15.8µM*
COc1ccc(CCNC(=O)CC2SC(=NCc3ccccc3)NC2=O)cc1 (configuration not stated) | -12.0% | / | 31.6µM* | / | /
CO[C@H]1COC(=O)CCC[C@H](C)[C@H](OC)COC(=O)C/C=C\[C@@H]1C | / | / | 6.4%[13.5 µM] | / | /
CCOc1cccc(/C(O)=C2/C(=O)C(=O)N(CCN3CCOCC3)C2c2ccncc2)c1 (configuration not stated) | -3.8% | / | 22.4µM* | / | /
CCN(CC)c1ccc(/C=N/NC(=O)c2cccc(S(=O)(=O)Nc3ccccc3OC)c2)cc1 | 0.0% | / | 10µM* | / | /
CCOC(=O)C1=C(C)Nc2ccccc2N=C1NC(=O)C(c1ccccc1)c1ccccc1 | 13.2% | / | 0.141µM* | / | /
CCOC(=O)C1=C(C)OC(N)=C(C#N)C1c1ccc(C)s1 (configuration not stated) | -1.8% | / | 22.4µM* | / | /
C=C(C)C1CC[C@]2(CO)CC[C@@]3(C)[C@H](CCC4[C@@]5(C)CCC(O)C(C)(C)C5CC[C@@]43C)C12 (some centres not stated) | 21.1% | / | 8.6% | / | -7.8%
CC(=O)NC1C(Oc2ccccc2C)OC2COC(c3ccco3)OC2C1O (configuration not stated) | 1.6% | / | 5.3% | 31.2 | -2.8%
C=CCN=C(NC#N)SCc1ccccc1Cl | / | 10.8 | ? | 15.9 | /
Cc1cc2c(c(=O)o1)[C@H](O)[C@H]1O[C@@H]1C2=O | / | / | -9.3%[13.5 µM] | / | /
CCCCOc1cccc(C(=O)NNC(=S)NC2CCCCC2)c1 | -2.8% | -4.1 | -15.5% | ? | -10.7%
S=c1[nH]nc(-c2ccc(Br)cc2)n1Cc1ccco1 | 33.2%[38.3 µM] | -8.1[1.84 µM] | ? | ? | 25.1µM*
COc1ccc(/C=C(\NC(=O)c2ccccc2)C(=O)NCCC(=O)O)cc1 | 3.6% | / | 9.3% | / | /
O=C(CCCCl)NC(=S)Nc1ccc(CN2CCOCC2)cc1 | / | / | 20µM* | / | /
COc1ccc(C(=O)N2CCN(C3CCN(Cc4ccccc4)CC3)CC2)cc1OC | 39.2%[38.3 µM] | 0.9 | ? | 5.2 | 4.1%
O=c1c2c3c(sc2nc2sc(CN4CCOCC4)cn12)CCCC3 | 17.0%[38.3 µM] | 4.5 | ? | 42.2 | -19.1%
CC1(OC(=O)c2cnc3ccccc3n2)C(=O)C=C2C=C(c3ccsc3)OC=C2C1=O (configuration not stated) | 15.4% | / | -1.2% | / | -4.4%
COC(=O)/C(=C/c1cn(C)c2ccccc12)[N+](=O)[O-] | 1.7% | -0.8 | 1.78µM* | ? | 3.55µM*
COc1ccc(CN2C(=O)C(O)(CC(=O)c3c(C)n[nH]c3C)c3ccccc32)cc1OC (configuration not stated) | 16.0%[38.3 µM] | 11.0 | 3.55µM* | ? | -3.6%
CSc1ccc(/C=C/C(=O)c2ccc(O)cc2)cc1 | 8.0% | -1.2 | 17.8µM* | 68.6 | -27.7%
CCOC(=O)CNC(=O)N1CCCC(CCC(=O)NCc2ccc(F)c(F)c2)C1 (configuration not stated) | -2.7% | / | 31.6µM* | / | /
SMILES | IMPase Li inh | IMPase cell inh | ALDH1A1 block | PNC inhibitor | HPGD block
CCOC(=O)c1sc(=S)n(-c2ccccc2Cl)c1SC | 22.7%[38.3 µM] | 3.8 | 17.8µM* | 10.0 | 17.8µM*
Cc1ccc(CNC(=O)CN(Cc2ccccc2)S(C)(=O)=O)cc1 | 6.2% | 9.4 | -2.4% | 21.9 | -8.8%
O=C(CSc1nnnn1-c1ccccc1)N1CCc2ccccc2C1 | 17.6%[38.3 µM] | 0.6 | 20µM* | -24.7 | -9.7%
CCOC(=O)c1sc(NC(=O)CSc2n[nH]c(-c3ccncc3)n2)c(C#N)c1C | 27.5%[38.3 µM] | 14.0 | 35.5µM* | 34.2 | 5.01µM*
CCCNS(=O)(=O)c1ccc(CCC(=O)Nc2ccc3c(c2)OCCO3)cc1 | -10.8% | / | 10µM* | -5.9 | -13.3%
CC1CCCC(C)N1C(=O)CSc1nnnn1-c1cccc2c1CCCC2 (configuration not stated) | 4.4%[38.3 µM] | 12.1 | 28.2µM* | ? | -15.6%
CCN1CCN(C2=NC(=O)/C(=C/c3ccc(C)o3)S2)CC1 | 9.7%[38.3 µM] | 6.0 | 20µM* | 21.6 | -19.0%

Assay outcomes as filed in PubChem.
